# How the values were obtained:
# Test in all cases: PBM binding z-score (relative to random genomic background probes); higher = stronger binding; sequences stand for … in GC…GCGATTGACAGCGTAGAATGAAGG
# [1] = system: FXR:RXRa (NR concentration 270 nM, RXRa partner concentration 90 nM)
# Procedure, shortened: (§1)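 Regression normalization was applied to scanned fluorescence from custom Agilent 4×180K protein-binding microarrays. Before scanning, arrays were incubated 1 h with ligand-free nuclear receptor dimers, and binding was detected with antibodies against each partner (one per run). Binding z-scores use the random background probes as reference.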
# [2] = system: LXRa:RXRa (NR concentration 270 nM, RXRa partner concentration 90 nM)
# Procedure, shortened: as §1
# [3] = system: LXRa homodimer (NR concentration 270 nM)
# Procedure, shortened: as §1
# [4] = system: LXRb:RXRa (NR concentration 270 nM, RXRa partner concentration 90 nM)
# Procedure, shortened: as §1
# [5] = system: LXRb homodimer (NR concentration 270 nM)
# Procedure, shortened: as §1
# [6] = system: PPARa:RXRa (NR concentration 270 nM, RXRa partner concentration 90 nM)
# Procedure, shortened: as §1
# [7] = system: PPARg:RXRa (NR concentration 180 nM, RXRa partner concentration 90 nM)
# Procedure, shortened: as §1
# [8] = system: PPARg:RXRa 270nM:90nM, anti-RXR (NR concentration 270 nM, RXRa partner concentration 90 nM)
# Procedure, shortened: as §1
# [9] = system: PPARg:RXRa 30nM:10nM, anti-RXR (NR concentration 30 nM, RXRa partner concentration 10 nM)
# Procedure, shortened: as §1
# [10] = system: PPARg:RXRa 90nM:30nM, anti-RXR (NR concentration 90 nM, RXRa partner concentration 30 nM)
# Procedure, shortened: as §1
# [11] = system: PPARg:RXRa DBDmut IVT, anti-RXR (DBD mutation: RXRa K156A/R161A, NR concentration 270 nM, RXRa partner concentration 90 nM)
# Procedure, shortened: as §1
# [12] = system: PPARg:RXRa IVT, anti-PPARg (NR concentration 270 nM, RXRa partner concentration 90 nM)
# Procedure, shortened: as §1
# [13] = system: PPARg DBDmut:RXRa IVT, anti-PPARg (DBD mutation: PPARg1 K132A/R137A, NR concentration 270 nM, RXRa partner concentration 90 nM)
# Procedure, shortened: as §1
# [14] = system: PPARg DBDmut IVT, anti-PPARg (DBD mutation: PPARg1 K132A/R137A, NR concentration 270 nM)
# Procedure, shortened: as §1
# [15] = system: PPARg homodimer (NR concentration 180 nM)
# Procedure, shortened: as §1
# [16] = system: PXR:RXRa (NR concentration 270 nM, RXRa partner concentration 90 nM)
# Procedure, shortened: as §1
# [17] = system: PXR homodimer (NR concentration 270 nM)
# Procedure, shortened: as §1
# [18] = system: RARa:RXR (NR concentration 270 nM, RXRa partner concentration 90 nM)
# Procedure, shortened: as §1
# [19] = system: RARa homodimer (NR concentration 270 nM)
# Procedure, shortened: as §1
# [20] = system: RARb:RXRa (NR concentration 270 nM, RXRa partner concentration 90 nM)
# Procedure, shortened: as §1
Sequence,PBM binding z-score [1],PBM binding z-score [2],PBM binding z-score [3],PBM binding z-score [4],PBM binding z-score [5],PBM binding z-score [6],PBM binding z-score [7],PBM binding z-score [8],PBM binding z-score [9],PBM binding z-score [10],PBM binding z-score [11],PBM binding z-score [12],PBM binding z-score [13],PBM binding z-score [14],PBM binding z-score [15],PBM binding z-score [16],PBM binding z-score [17],PBM binding z-score [18],PBM binding z-score [19],PBM binding z-score [20]
CCAACTAGGTCAAGGTCAAAGTCGGTTTGTGCCA,6.64,5.56,4.61,4.73,1.43,6.14,9.18,7.58,5.13,7.56,8.26,8.03,1.26,1.36,4.31,5.31,2.55,5.24,3.41,5.3
ATACTAAGGTGATCGTGAGGTCGTTGATACTAAC,2.4,2,0.85,1.55,0.314,2.07,0.615,0.774,0.762,0.566,1.4,1.73,0.74,1.39,1.65,3.74,1.93,2.88,0.716,1.77
TCTTGTAGATTAAAGGTTAAGAAAGCCGAAGCCT,1.25,1.98,0.568,1.82,0.134,3.56,5.78,6.6,6.85,7.33,1.85,2.24,0.866,0.455,1.17,1.13,0.203,2.09,1.4,1.53
TCTAGCAGGCCAGAGGATCACTCAAGAGGTACGG,-0.551,-0.271,-0.763,-0.773,-1.43,-0.206,0.826,1.2,1.53,1.43,0.493,-0.268,-0.802,-1.11,-1.15,-0.557,-0.932,-0.354,-1.38,-0.18
CGTCCAATGTCAAAGGTCAGTGAAGAGATGACGG,4.62,4.48,1.56,3.64,0.773,5.18,6.67,6.88,4.57,6.96,0.671,3.16,0.777,0.834,4.53,4.53,0.54,6.27,2,4.36
AGAAAGAGGTTAAGATCAGGGAAACAGAATACAT,2.5,2.43,0.396,2.31,0.766,3.66,2.06,1.89,1.05,1.34,1.12,1.52,1.97,0.819,1.02,1.37,0.655,1.89,0.728,2.4
GGTACAGGGTCAAGGCCAGAGTACGCGTATTGAT,6.7,3.85,0.0121,3.89,-0.206,5.92,5.62,5.68,2.38,4.07,1.42,3.96,0.368,0.441,2.35,3.98,0.674,4.77,0.889,4.63
ATCTCTAGATAAAGATAGTTCAGTGAATGCAAAT,-0.281,0.122,0.343,0.191,0.206,-0.0361,0.872,0.0626,0.338,0.179,-0.378,-0.22,0.441,0.839,0.626,0.206,0.643,0.29,0.981,0.124
CCTACTGGGCCATTCAGAGATCATTGATCATATG,-0.238,-0.231,-0.224,-0.409,-0.653,0.219,0.557,0.204,-0.621,-0.372,4.48,3.51,0.0285,0.282,-0.3,-0.546,-0.622,-0.523,0.13,0.0331
TAGCCTAGGTCATATCGGGCCAGTATACGCTATA,4.12,3.82,0.583,2.59,0.744,3.14,1.53,1.61,0.227,0.981,1.18,2.19,0.112,0.0699,0.54,2.18,0.0831,1.92,-0.618,3.37
CCTGCTAGGTCATGGTCAGCAAATCTACAGTATG,3.65,2.33,0.105,1.71,-0.273,3.53,2.37,2.74,0.551,1.8,4.25,3.63,0.173,-0.183,1.03,1.15,-0.302,2.22,0.017,3.7
CGTCAAAGTTAAACTAAGGTAACGTAAAGCACGC,0.945,1.15,0.57,0.346,0.169,0.868,0.628,0.688,0.0889,0.292,0.269,0.719,0.529,0.672,0.0557,0.525,0.364,1.08,0.284,0.845
TCGAGTAGGTTAGGAGCATTCAGAATGGCGTCGA,-0.126,-0.0909,-0.756,-0.438,-1.39,0.24,0.0725,0.668,0.928,0.741,1.4,0.397,-0.907,-1.2,-0.371,-0.392,-0.58,-0.181,-0.978,0.0424
AGTTAAAGTTCATCTAGGTAACGTAAGATATGCT,6.36,6.33,5.76,3.75,2.33,4.67,4.77,4.99,2,4.03,1.51,3.39,1.68,1.41,2.77,4.75,6.53,3.23,2.39,4.79
CCTTACGGGTCAAGGTTATAGCTCGGGTGGTACG,5.6,3.71,0.385,3.06,0.274,5.04,4.42,4.35,1.57,3.44,2.32,3.66,0.883,-0.415,1.91,3.16,0.16,3.72,0.652,4.12
TAGCCTAGGTCATTCAGGGACCAGTATAGAAAGC,4.75,3.39,0.547,2.25,0.504,3.62,2.01,2.24,0.478,1.37,0.873,2.72,0.102,-0.132,0.904,1.67,-0.229,2.18,-0.017,3.57
CAGCCTACGTCAGGGCCAGTATAGGAGGAACGTT,-0.299,-0.664,-0.318,-0.547,-1.11,-0.518,0.171,-0.999,-0.483,-0.832,-0.745,-0.587,-0.356,-0.405,-0.116,-0.512,-0.548,0.00174,-0.296,-0.405
CGTCCAAGGCCATAGGAGGTCAGTGAAGACAGAT,2.46,3.14,0.814,1.69,-0.756,2.21,0.688,0.571,-0.185,0.133,0.496,1.69,-0.275,-0.658,0.925,3.03,1.16,2,-0.0451,2.9
ACTAGCACGCCAAGTTTGGGTCACTCAAACAAAG,0.0024,-0.138,-0.715,0.642,-0.337,1.17,-0.0065,-0.00833,-0.577,-0.34,-0.764,0.325,-0.643,-0.578,0.00723,0.524,-0.537,0.981,-0.534,1
TCTGCTAGGTCAACGATGCTCAGCTAATCTGCTA,2.94,1.88,-0.569,1.22,-0.547,3.02,2.04,2.92,1.7,2.32,4,3.88,0.146,-0.121,-0.00894,0.886,-1.03,1.69,-0.557,3.82
ATCGAGAGGTCGAAGGTGAGTATACCCACCCGAA,3.03,2.43,-0.396,1.74,-0.284,4.07,3.99,3.99,1.81,3.84,-0.545,1.62,0.516,0.104,0.129,2.42,-0.494,3.29,-0.646,2.8
GGAACGAGGGCAAGTTGATAGGAGAGTTTGATGG,0.63,0.287,-0.48,0.289,-0.332,1.81,1.05,0.946,0.0757,0.63,3.49,2.69,-0.522,0.0128,0.664,0.817,1.15,0.165,-0.204,2.63
ACTATTAGTTGAGACGAGGGCAACAGATAGGTTG,0.212,-0.0273,-0.073,0.0186,0.272,0.442,0.846,-0.171,0.0997,-0.129,0.565,0.556,0.565,1.23,0.704,1.13,0.384,0.971,0.692,0.75
ATCGAAAGGTCGAGGTTAGTATAGAGAAAGGGAA,3.77,3.57,0.422,2.93,0.526,4.48,3.03,3.6,1.65,2.68,0.147,1.68,0.823,1.11,3.22,2.65,0.569,3.81,1.39,4.09
TCGTATAGGTAAAGGTGAAAGTCGAACGATATGA,1.05,1.45,0.11,1.11,-0.167,2.87,2.34,3.99,3.45,3.86,2.04,2.57,0.89,0.655,1.4,0.71,0.0439,1.58,0.749,2.07
AATTACGGGTCAACGAGGTTATAGCACGCGTATA,7.35,6.12,3.47,4.88,1.02,6,6.93,6.19,2.81,5.1,3.6,5.01,2.85,2.31,3.16,5.27,3.27,5.49,1.87,4.27
TGTCAAAGTTCAAAGGTAACGTAAGTATCCACAC,6.82,6.64,4.55,4.83,2.02,5.9,8.46,7.64,5.11,7.32,0.64,4.66,1.24,1.15,2.16,5.77,3.43,6.45,0.967,5.11
CCATACGGGTCACTGACAGGTTATAGCATTTGGA,4.49,4.04,0.394,3.31,0.0673,4.83,3.92,3.76,1.43,2.41,2.31,3.21,0.442,0.0659,2.58,3.55,0.194,4.58,1.68,3.81

# Reference: the supplement of paper PMC6555819
